Many of the other results were omitted from the sample, so hits are more common in it than they were.
IL1B secr inh – inflammasome signaling inhibition, IL-1 beta readout. THP-1 LPS/ATP IL-1B secretion, AlphaLISA, 16 h; stronger effect = lower value. activity change, % at 57.5 µM. 4.7% of 360,000 active. AID 743279; in the data active = activity change below about -50%; inconclusive = mostly about -30% to -49%
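Secreted IL-1B measured by AlphaLISA bead assay after 16 h compound exposure of THP-1 cells; compounds (final up to 57.5 uM) added 1 h before LPS (250 ng/mL) and ATP (1.25 mM) stimulation; lower signal means less secretion.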
HT1080-NT tox – kills 2HG-producing HT-1080-NT fibrosarcoma cells | Potency, µM (highest dose often 46.1 µM), hits mostly cytotoxic | HT-1080-NT fibrosarcoma viability, CellTiter-Glo ATP luminescence, 48 h | 1.6% of 360,000 active | AID 686970;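 also: NT is the 2HG producing partner of a matched IDH1 knockdown line; nearly all actives have a fitted effect of over 55% in size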
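Read-out is CellTiter-Glo luminescence after 10 minutes at room temperature, following 48 hours' compound treatment of HT-1080-NT cells (750 cells/well, RPMI, 5% FBS, 37 degrees C).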
HT1080 IDH1KD tx – toxicity to HT-1080 IDH1 knockdown cells (counter line) | Potency, µM (top dose mostly 46.1 µM), hits mostly cytotoxic | AID 686971 | HT-1080 IDH1 knockdown viability, ATP luminescence, 48 h | 2% of 360,000 active
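% activity derives from luminescence (CellTiter-Glo), normalised to DMSO and no-cell wells. HT-1080-IDH1KD cells, 750/well, had 48 h compound exposure at 37 °C.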
TDP1 cell CPT – DT40-hTDP1 cell growth loss with CPT; Potency, µM (series often up to 46.2 µM), hits mostly inhibitors; AID 686979; 12% of 420,000 active; chicken DT40 Tdp1-/-;hTDP1 cells + 20 nM CPT, ATP luminescence, 48 h; also: nearly all actives have a fitted effect of over 55% in size
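Chicken DT40 Tdp1-/- cells stably complemented with human TDP1 were seeded at 400 cells/well in medium containing 20 nM camptothecin, exposed to pin-transferred compounds, and grown at 37 °C for at least 48 hr. Viability was read as ATP luminescence.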
TDP1 cell noCPT – qHTS for Inhibitors of human tyrosyl-DNA phosphodiesterase 1 (TDP1): qHTS in cells in absence of CPT; AID 686978, 2013; DT40 Tdp1-/- hTDP1 cells, no CPT, ATP luminescence, 48 h; Potency, µM (doses to about 46.2 µM), hits mostly inhibitors; 15% of 420,000 active; also: nearly all actives have a fitted effect of over 55% in size
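Chicken DT40 Tdp1-/- cells complemented with human TDP1, screened without camptothecin (DMSO vehicle only), 400 cells/well. Compounds pin-transferred, cells incubated at 37 °C for at least 48 hr. Growth read as ATP-dependent luminescence (CellTiter-Glo, 30 min at RT).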
ALOX12 inh – ALOX12 (human) lipoxygenase inhibition; 1.1% of 580,000 active; purified 12hLO, xylenol orange hydroperoxide absorbance; Potency, µM (highest dose often 108 µM), hits mostly inhibitors; P18054
Target sequence (P18054 whole entry, looked up): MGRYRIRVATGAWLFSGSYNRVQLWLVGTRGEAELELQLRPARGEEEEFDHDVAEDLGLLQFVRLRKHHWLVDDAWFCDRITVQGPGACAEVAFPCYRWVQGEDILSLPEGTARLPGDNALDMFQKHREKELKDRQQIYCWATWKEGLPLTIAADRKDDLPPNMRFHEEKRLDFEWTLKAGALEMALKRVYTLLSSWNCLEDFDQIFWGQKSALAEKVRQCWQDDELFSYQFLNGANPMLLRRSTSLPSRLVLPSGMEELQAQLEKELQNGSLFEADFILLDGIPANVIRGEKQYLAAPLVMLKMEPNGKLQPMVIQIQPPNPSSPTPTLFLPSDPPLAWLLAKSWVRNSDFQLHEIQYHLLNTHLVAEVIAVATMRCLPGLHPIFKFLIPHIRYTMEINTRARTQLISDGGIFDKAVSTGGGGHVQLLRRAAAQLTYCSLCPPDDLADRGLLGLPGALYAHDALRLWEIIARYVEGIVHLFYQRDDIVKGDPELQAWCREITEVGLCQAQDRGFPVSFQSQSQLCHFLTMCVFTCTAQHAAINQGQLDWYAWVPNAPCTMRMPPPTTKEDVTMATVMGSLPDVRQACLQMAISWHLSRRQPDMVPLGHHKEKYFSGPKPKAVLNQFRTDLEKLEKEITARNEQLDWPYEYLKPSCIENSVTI
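Purified human 12hLO (150 nM final) in 25 mM Hepes, 0.01% Triton X-100, pH 7.0 was preincubated 15 min at room temperature with compound. Then 40 uM arachidonic acid was added, 30 min. Hydroperoxide was read by Fe-XO absorbance ratio 573/405 nm.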
Numbers stand for hits; [ ] = another dose, or the depositor's remark. Unless noted, calls follow the shape of the dose curve; as a rule, active = well fitted curve in the direction sought with a large enough effect; inconclusive = small, poorly fitted or top-dose-only effect, or another doubt; inactive = no such curve, though single readings can be large; an effect the other way counts as inactive or inconclusive.

What do the screens show for `CCC(=NCCc1ccccc1)c1c(O)n(C)c(=O)n(C)c1=O`?
IL1B secr inh: inactive; HT1080-NT tox: inconclusive; HT1080 IDH1KD tx: inconclusive; TDP1 cell CPT: inconclusive; TDP1 cell noCPT: 8.2µM; ALOX12 inh: inactive

How did CCCCCc1nc2ccccc2c(=O)n1-c1ccccc1[N+](=O)[O-] do in these assays?
IL1B secr inh: inactive; HT1080-NT tox: inactive; HT1080 IDH1KD tx: inactive; TDP1 cell CPT: inconclusive; TDP1 cell noCPT: 16µM; ALOX12 inh: inactive

How did COC[C@H]1OC(=O)c2coc3c2[C@@]1(C)C1=C(C3=O)C2CCC(=O)[C@@]2(C)C[C@H]1OC(C)=O (some centres not stated) do in these assays?
HT1080-NT tox: inconclusive; HT1080 IDH1KD tx: inconclusive; TDP1 cell CPT: 1µM; TDP1 cell noCPT: 0.631µM; ALOX12 inh: inconclusive

How did COc1ccc(-n2c(O)c(/C=C3\C=Nc4ccc(Br)cc43)c(=O)[nH]c2=O)c(OC)c1 do in these assays?
IL1B secr inh: -96; HT1080-NT tox: inactive; HT1080 IDH1KD tx: inconclusive; TDP1 cell CPT: inconclusive; TDP1 cell noCPT: inconclusive; ALOX12 inh: inactive

Results for CN1CCN(c2ccccc2NC(=O)c2ccc(-c3ccc(Cl)c(Cl)c3)o2)CC1 ?
IL1B secr inh: -78; HT1080-NT tox: inactive; HT1080 IDH1KD tx: inactive; TDP1 cell CPT: 18µM; TDP1 cell noCPT: inconclusive; ALOX12 inh: inconclusive

How did CCCCn1c(C)c(C(=O)OCC)c2cc(OC(C)=O)ccc21 do in these assays?
ALOX12 inh: inactive

What do the screens show for `CCOC(=O)c1cccc(NC(=O)c2c(O)[nH]c(=O)[nH]c2=O)c1`?
IL1B secr inh: inactive; HT1080-NT tox: inactive; HT1080 IDH1KD tx: inactive; TDP1 cell CPT: inactive; TDP1 cell noCPT: inactive; ALOX12 inh: inconclusive

How did CCc1ccc(OCCCN=C(C)c2c(O)n(C)c(=O)n(C)c2=O)cc1 do in these assays?
IL1B secr inh: inactive; HT1080-NT tox: inactive; HT1080 IDH1KD tx: inconclusive; TDP1 cell CPT: 13µM; TDP1 cell noCPT: 18µM; ALOX12 inh: inactive

How did Cc1ccc(C(=O)N2[C@H]3CC[C@@H]2c2cnc(-c4ccccc4)nc2C3)cn1 do in these assays?
ALOX12 inh: inactive

Results for CC(C)CCOc1cccc(CCN)c1 ?
ALOX12 inh: inactive

Results for C=CCOc1c(Cl)cc(CNc2ccc3[nH]c(=O)[nH]c3c2)cc1OC ?
IL1B secr inh: inactive; HT1080-NT tox: inconclusive; HT1080 IDH1KD tx: inconclusive; TDP1 cell CPT: 13µM; TDP1 cell noCPT: inconclusive; ALOX12 inh: inactive

How did C=C[C@H]1CN2CC[C@H]1C[C@@H]2CNS(=O)(=O)c1ccc2ccccc2c1 do in these assays?
ALOX12 inh: inactive

What do the screens show for `O=C1CN=C(c2cccc(Br)c2)c2cc(Br)ccc2N1`?
IL1B secr inh: inconclusive; HT1080-NT tox: inconclusive; HT1080 IDH1KD tx: inconclusive; TDP1 cell CPT: inactive; TDP1 cell noCPT: 16µM; ALOX12 inh: inconclusive

How did O=C(Nc1ccc(Br)cc1)c1cc(Br)cc(Br)c1O do in these assays?
TDP1 cell CPT: inactive; TDP1 cell noCPT: inactive; ALOX12 inh: 40µM

Results for O=C1c2cccc3cc([N+](=O)[O-])cc(c23)C(=O)N1c1ccccc1O ?
IL1B secr inh: inactive; HT1080-NT tox: inactive; HT1080 IDH1KD tx: inactive; TDP1 cell CPT: 20.6µM; TDP1 cell noCPT: 16.4µM; ALOX12 inh: inactive

How did C=C1C([C@@H](O)C[C@H](C)C2O[C@@]3(CCCCO3)CC[C@H]2C)OC2CC[C@@]3(CC[C@@H](/C=C/[C@@H](C)C4CC(C)=C[C@]5(O4)O[C@H](C[C@@](C)(O)C(=O)O)CCC5O)O3)OC2[C@@H]1O (some centres not stated) do in these assays?
TDP1 cell CPT: 0.013µM; TDP1 cell noCPT: 0.01µM; ALOX12 inh: inactive[6.33 µM]

What do the screens show for `COc1cc2c(cc1OC)[C@@H]1C(=O)c3ccc4c(c3OC1CO2)CC(C(C)C)O4` (some centres not stated)?
TDP1 cell CPT: 0.065µM; TDP1 cell noCPT: 0.082µM

Results for CCOP1(=S)Oc2cc3c(cc2C(C(=O)OC)(C(F)(F)F)O1)OCO3 (configuration not stated) ?
IL1B secr inh: inactive; HT1080-NT tox: inactive; HT1080 IDH1KD tx: inactive; TDP1 cell CPT: 13µM; TDP1 cell noCPT: inconclusive; ALOX12 inh: inconclusive

Results for CCOc1c(Cl)cc(CNc2ccc(S(N)(=O)=O)cc2)cc1OC ?
IL1B secr inh: inactive; HT1080-NT tox: inactive; HT1080 IDH1KD tx: inactive; TDP1 cell CPT: inconclusive; TDP1 cell noCPT: 16.4µM; ALOX12 inh: inactive

How did C=C1C(O)[C@@H]2O[C@]3(CC[C@H](/C=C/C(C)[C@@H]4CC(C)=CC5(O[C@H](C[C@@](C)(O)C(=O)O)CCC5O)O4)O3)CC[C@H]2O[C@@H]1C(O)CC(C)[C@H]1OC2(CCCCO2)CCC1C (some centres not stated) do in these assays?
IL1B secr inh: inconclusive; HT1080-NT tox: inconclusive; HT1080 IDH1KD tx: 0.0082µM; TDP1 cell CPT: 0.16µM; TDP1 cell noCPT: 0.15µM

Results for C[C@]12CC[C@H]3[C@@H](CCC4=CC(=O)CC[C@@]43C)[C@H]1CC[C@H]2O ?
ALOX12 inh: inactive

How did O=C(Nc1ccccc1OC(=O)N1CCOCC1)N1CCOCC1 do in these assays?
IL1B secr inh: inactive; HT1080-NT tox: inactive; HT1080 IDH1KD tx: inactive; TDP1 cell CPT: inactive; TDP1 cell noCPT: inactive; ALOX12 inh: inactive

What do the screens show for `COc1ccc(OCC(=O)N2CCN(Cc3c[nH]c4ccccc34)CC2)cc1`?
IL1B secr inh: inactive; HT1080-NT tox: inactive; HT1080 IDH1KD tx: inactive; TDP1 cell CPT: 1.64µM; TDP1 cell noCPT: 3.66µM; ALOX12 inh: inconclusive

What do the screens show for `Oc1ccccc1/C=N/[n+]1ccccc1`?
IL1B secr inh: inactive; HT1080-NT tox: inactive; HT1080 IDH1KD tx: inactive; TDP1 cell CPT: 21µM; TDP1 cell noCPT: 18µM; ALOX12 inh: inactive

How did Cc1ccc(Cl)cc1Nc1nn2c(=O)c3ccc(C(=O)NCc4cccs4)cc3nc2s1 do in these assays?
TDP1 cell CPT: 15µM; TDP1 cell noCPT: 16µM; ALOX12 inh: inconclusive

What do the screens show for `CCC(CC)N1CCN(C(=O)Cc2ccccc2)CC1`?
IL1B secr inh: inactive; HT1080-NT tox: inactive; HT1080 IDH1KD tx: inactive; TDP1 cell CPT: inactive; TDP1 cell noCPT: inactive; ALOX12 inh: inconclusive

What do the screens show for `O=C(Cc1ccccc1)N1CCC(C(=O)O)(c2ccccc2)CC1`?
ALOX12 inh: inactive[6.33 µM]

How did O=C(Cc1ccccc1)N1CCN(C2CCCC2)CC1 do in these assays?
IL1B secr inh: inactive; HT1080-NT tox: inactive; HT1080 IDH1KD tx: inactive; TDP1 cell CPT: inactive; TDP1 cell noCPT: inactive; ALOX12 inh: 0.891µM

Assay outcomes deposited in PubChem by National Center for Advancing Translational Sciences (NCATS).
